Screens from PubChem.
S1P3 antag – antagonists of human S1P3 receptor. Q99500. CHO S1P3 NFAT-BLA reporter, FRET fluorescence, antagonist mode. inhibition, % at 4.98 µM. hit rate 0.27% among 170,000;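 active means inhibition above the plate cutoff, the mean inhibition of test wells on that plate plus 3 SD, cut at about 28% in these data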;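 further: cells challenged with S1P at its EC80 of 0.8 µM; blue over green emission ratio from cleaved BLA substrate after 4 h stimulation; 0% = S1P-stimulated wells and 100% = unstimulated DMSO-only wells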
Target sequence (Q99500 whole entry, looked up): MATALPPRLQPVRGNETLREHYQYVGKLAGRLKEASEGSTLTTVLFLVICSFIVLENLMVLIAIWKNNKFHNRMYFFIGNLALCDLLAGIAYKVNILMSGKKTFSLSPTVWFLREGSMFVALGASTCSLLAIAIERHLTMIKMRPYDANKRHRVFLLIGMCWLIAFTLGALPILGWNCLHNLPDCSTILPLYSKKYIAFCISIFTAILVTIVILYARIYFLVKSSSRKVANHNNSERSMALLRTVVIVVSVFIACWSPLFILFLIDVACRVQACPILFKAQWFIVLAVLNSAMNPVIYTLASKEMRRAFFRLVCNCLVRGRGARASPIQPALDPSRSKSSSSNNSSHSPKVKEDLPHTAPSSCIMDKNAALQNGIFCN
p97 inhibitor – human p97 ATPase inhibition. P55072. recombinant p97 ATPase, Kinase-Glo ATP luminescence, 3 h. inhibition, % at 8 µM. hit rate 0.42% among 220,000; in the data active means inhibition above about 15%;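 further: 0% = DMSO vehicle and 100% = wells lacking enzyme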
S1P4 antag – blocks the human S1P4 receptor; O95977; S1P4-expressing cells, antagonist mode, reporter read-out; inhibition, % at 4.98 µM; hit rate 0.26% among 220,000; AID 1510; in the data active means inhibition above about 29%;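 further: 0% = wells stimulated with agonist and 100% = vehicle wells without agonist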
S1P4 agonist – human S1P4 receptor agonism; AID 1509; activation, % at 4.98 µM; hit rate 0.35% among 220,000; S1P4-expressing cell line, agonist reporter assay; in the data active means activation above about 11%;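 further: 0% = DMSO vehicle and 100% = reference agonist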
UBC9 SUMO inh – blocks human SUMOylation mediated by UBC9; HTRF SUMOylation assay, SAE1/SAE2 + UBC9, in vitro; AID 2006; inhibition, % at 35 µM; P63279; hit rate 0.36% among 290,000; in the data active means inhibition above about 50%, passing the limit was not always enough
Target sequence (P63279 whole entry, looked up): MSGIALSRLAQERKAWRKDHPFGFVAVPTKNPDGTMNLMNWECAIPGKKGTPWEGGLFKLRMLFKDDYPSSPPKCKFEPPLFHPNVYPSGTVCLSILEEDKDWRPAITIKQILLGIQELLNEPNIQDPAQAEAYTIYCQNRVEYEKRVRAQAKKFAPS
DTT redox prof – compounds producing H2O2 with reducing agent – biochemical, NIH compound library profiling, artefact control for MLSCN library redox annotation, primary screen. DTT-dependent redox cycling H2O2, phenol red/HRP absorbance; 100% = 100 µM peroxide control, 0% = buffer. activation, % at 10 µM. hit rate 0.03% among 200,000. AID 878;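 active means activation of at least 50% relative to the plate's high and low controls in the primary single-dose screen; inactive means activation below 50%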;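 further: compound incubated with DTT at 0.8 mM final as the reducing agent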
An asterisk follows results filed as active; x = not tested or not shown. Hits are enriched below; roughly 1.1% of the tested compounds scored in any of these assays.

SMILES	S1P3 antag	p97 inhibitor	S1P4 antag	S1P4 agonist	UBC9 SUMO inh	DTT redox prof
O=C(NCc1ccco1)c1cccc(NC(=O)c2ccccc2)c1	40	-1	7	2	-24	1
CN(C)CCC(O)(c1ccccc1)c1ccccc1	x	-1	-3	-1	-1	0
Nc1ccc(-c2nc3ccc(N)cc3[nH]2)cc1	-27	6	0	1	66*	0
CN(C)c1cc(N/N=C\c2ccccc2)nc(N(C)C)n1	-5	-3	-1	0	x	0
O=C(NCCN1CCc2ccccc2C1)Nc1ccc([N+](=O)[O-])cc1	0	-1	-31	1	58*	-3
Nc1nonc1-c1nc2ccccc2n1Cc1ccc(F)cc1Cl	78*	4	-13	-1	6	0
NC(=O)Nc1ccc(F)cc1	x	2	2	0	-8	0
O=C(COC(=O)c1c2c(nc3ccccc13)/C(=C/c1ccco1)CC2)NC1CCCC1	-8	1	-13	0	71*	0
COc1cccc(C2/C(=C(\O)c3ccc4c(c3)OCCO4)C(=O)C(=O)N2CCCN(C)C)c1OC (configuration not stated)	x	0	-7	38*	x	1
CC1CCCN(c2nc3ccccc3nc2C(C#N)S(=O)(=O)c2ccccc2)C1 (configuration not stated)	x	1	-6	0	50*	0
COc1ccc(N2CSC3=C(C#N)C(c4cccc(OC)c4OC)CC(=O)N3C2)cc1 (configuration not stated)	99*	5	-13	-2	13	-2
Cc1nc(-c2ccc(NC(=O)c3ccccc3C)cc2)cs1	20	-1	1	-1	3	-1
O=c1cc(NC2CCCCC2)c2ccccc2o1	x	5	0	3	10	1
O=C(NCc1cccnc1)NC1(c2ccccc2)CC1	77*	-5	-18	1	14	-3
CN1CCN(S(=O)(=O)c2ccc(NC(=S)NC(=O)c3ccccc3)cc2)CC1	x	1	-2	1	1	0
O=C1/C(=C\c2ccco2)SC(=S)N1C1CCCCC1	x	x	x	x	23	x
N#CC(c1nc2ccccc2nc1N1CCCCC1)S(=O)(=O)c1ccc(Cl)cc1 (configuration not stated)	1	x	x	x	75*	x
C=CCN1CCN(C(c2ccc(Cl)cc2)c2nnnn2CCc2ccc(OC)c(OC)c2)CC1 (configuration not stated)	104*	-7	-7	2	-9	0
O=C(CSc1ccccn1)Nc1nonc1[N+](=O)[O-]	x	x	x	x	4	x
Cc1cc(NC(=O)c2ccccc2F)on1	12	1	-3	2	4	0
CCc1ccc(Nc2ncc3c(n2)CC(c2ccc(OC)cc2)CC3=O)cc1 (configuration not stated)	x	2	-2	0	0	2
O=C(O)c1cc(Cl)c(Cl)cc1C(=O)Nc1cccc2cccnc12	1	8	-14	2	76*	0
CNc1ccc(/C=C(\CCC(=O)O)c2nc3ccccc3s2)cc1[N+](=O)[O-]	-2	4	2	3	-27	0
CN1/C(=C\C(=O)C[n+]2ccc3ccccc3c2)C(C)(C)c2ccccc21	-12	5	-30	1	7	0
O=S(=O)(c1cc(Cl)ccc1Cl)N1CCN(Cc2ccc3c(c2)OCO3)CC1	86*	-13	12	-4	-15	-1
SMILES	S1P3 antag	p97 inhibitor	S1P4 antag	S1P4 agonist	UBC9 SUMO inh	DTT redox prof
Cc1oc2c(c(C)cc3oc(=O)c(CC(=O)NCC(=O)NCC(=O)O)c(C)c32)c1C	x	x	x	x	53*	x
O=C(Cc1c(F)cccc1Cl)NNC(=O)Nc1ccc2c(c1)OCO2	x	x	x	x	19	x
O=S(=O)(Nc1cc(Sc2ncn[nH]2)c(O)c2ccccc12)c1ccccc1	-14	29*	-35	5	92*	19
COC(=O)c1c(N)sc(Cc2ccccc2)c1C	5	3	7	2	4	0
CCO[C@@H]1OC(C(=O)N2CCN(C)CC2)=C[C@H](C(C)(C)C)[C@H]1CCCO	7	-1	-12	-1	15	0
COc1ccc(OC)c(NC(=O)CS(=O)(=O)c2cn(CC(=O)N3CCOCC3)c3ccccc23)c1	x	x	x	x	2	x
FC(F)(F)c1cnc(Sc2nc3nccc(-c4ccc(Cl)cc4)n3n2)c(Cl)c1	x	-1	-6	0	-21	2
O=c1[nH][nH]c2c(N=Cc3ccccc3O)ccc(F)c12	1	40*	6	0	66*	x
Cc1nc(SCC(=O)N(C)C2CCCCC2)[nH]c(=O)c1Cc1ccccc1	x	1	-4	1	10	0
O=C(Nc1ccccc1)c1cc(S(=O)(=O)N2CCSCC2)ccc1Cl	-6	2	-16	1	9	0
CC(Oc1ccc(Cl)cc1Cl)C(=O)NCCCN1CCOCC1 (configuration not stated)	99*	-4	-20	3	-2	-1
O=c1c2ccccc2ncn1Cc1ccc(Cl)c(Cl)c1	x	x	x	x	10	x
CC(C)[C@@H]1NC(=O)c2cc([N+](=O)[O-])cc(I)c2NCC[C@@H](C(N)=O)NC(=O)[C@H](CO)NC1=O	-10	18*	-6	2	2	1
Cc1ccccc1NC1=C/C(=N\S(=O)(=O)c2ccc(C(=O)O)cc2)c2ccccc2C1=O	x	x	x	x	88*	x
NC(=O)[C@H](Cc1cc2ccccc2s1)NC(=O)[C@@H]1CC2(CC(c3cccc(NC(=O)[C@@H]4CCC(=O)N4)c3)=NO2)CN1C(=O)/C=C/Sc1ccccc1 (some centres not stated)	-5	17*	6	1	-2	1
COc1ccc(Nc2ccc3nnc(-c4ccc(Br)cc4)n3n2)cc1	x	3	-17	0	7	-4
Cc1ccc(-n2nc3ccc(N)cc3n2)c(C)c1	x	x	x	x	50*	x
COc1ccc(-n2cccc2/C=C2\C(=N)N3N=C(c4ccco4)SC3=NC2=O)cc1	-10	6	-3	0	88*	0
Cc1ccc(S(=O)(=O)C(C#N)c2nc3ccccc3nc2N2CCCCC2)cc1 (configuration not stated)	x	x	x	x	83*	x
CCN(Cc1ccccc1)C(=O)CS(=O)(=O)c1ccccc1	0	2	-2	0	12	0
CN(CC(=O)NCCC1=CCCCC1)S(=O)(=O)c1ccc2c(c1)c(=O)n(C)c(=O)n2C	74*	-9	1	-1	1	0
CCN(c1ccccc1)c1cc2ccccc2c(=O)[nH]1	x	x	x	x	61*	x
COc1ccc(NC(=O)NC(C)(C(F)(F)F)C(F)(F)F)cc1	x	-2	-14	0	-18	-5
CCOC(=O)c1cc2sc(C)cc2n1C(C)C(=O)OCC (configuration not stated)	76*	2	-20	-1	-23	2
